Bioassay records (PubChem BioAssay)
This is a sample that favours compounds with a hit; in the whole collection about 3.3% have one here.
PLK1 PBD inh – qHTS for Inhibitors of PLK1-PDB (polo-like kinase 1 - polo-box domain): Primary Screen; Plk1 PBD binding of FITC phosphopeptide, fluorescence polarization; AID 720504, 2013; 2.8% of 360,000 active; Potency, µM, for the others: max response, negative = inhibition, actives largely listed as inhibitors; note: potency is the fitted concentration of half-maximal effect; series mostly up to about 57 µM; nearly all actives have a fitted effect of over 65% in size
Target sequence (P53350 whole entry, looked up, the tested form may be a part): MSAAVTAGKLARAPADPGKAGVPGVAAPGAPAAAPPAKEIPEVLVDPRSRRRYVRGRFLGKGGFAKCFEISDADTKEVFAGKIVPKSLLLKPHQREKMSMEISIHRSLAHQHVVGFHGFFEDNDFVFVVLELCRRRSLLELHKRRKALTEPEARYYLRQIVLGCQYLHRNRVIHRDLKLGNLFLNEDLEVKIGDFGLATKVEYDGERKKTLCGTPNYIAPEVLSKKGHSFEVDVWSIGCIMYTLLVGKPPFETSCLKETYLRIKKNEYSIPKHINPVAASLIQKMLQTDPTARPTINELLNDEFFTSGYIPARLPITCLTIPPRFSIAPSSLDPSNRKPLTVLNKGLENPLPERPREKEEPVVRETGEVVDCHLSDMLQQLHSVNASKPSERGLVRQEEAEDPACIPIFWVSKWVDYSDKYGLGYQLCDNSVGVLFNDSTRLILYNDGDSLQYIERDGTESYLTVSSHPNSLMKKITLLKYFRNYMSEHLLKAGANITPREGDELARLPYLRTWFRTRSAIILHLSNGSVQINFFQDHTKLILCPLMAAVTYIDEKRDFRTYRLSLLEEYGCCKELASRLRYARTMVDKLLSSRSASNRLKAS
WRN helicase inh – qHTS for Inhibitors of WRN Helicase; Bifunctional 3'-5' exonuclease/ATP-dependent helicase WRN (Homo sapiens), Q14191; WRN helicase unwinding, fluorescent forked duplex, kinetic; Potency, µM (top dose mostly 114 µM), for inactives: at the top dose activity change, negative = inhibition, actives largely listed as inhibitors; 0.46% of 360,000 active; note: potency is the fitted concentration of half-maximal effect; nearly all actives have a fitted effect of over 55% in size
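WRN at 20 nM final was preincubated with compound for 15 min at room temperature; reaction started with 100 nM forked duplex oligonucleotide carrying fluorophore and quencher plus 2 mM ATP (final). Unwinding followed kinetically by red fluorescence (ex 525/em 598 nm).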
USP1-UAF1 inh – Inhibitors of USP1/UAF1: Primary Screen; Ubiquitin carboxyl-terminal hydrolase 1 (Homo sapiens), O94782; recombinant USP1/UAF1, Ub-Rhodamine cleavage fluorescence; Potency, µM (series often up to 57.1 µM), for inactives: top-dose activity change, negative = inhibition, actives largely listed as inhibitors; 0.23% of 390,000 active; note: potency is the fitted concentration of half-maximal effect; nearly all actives have a fitted effect of over 60% in size
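In this screen, compounds sit with the deubiquitinase complex (1nM) for 15 min at room temperature before Ub-Rho is added at 150nM final. Fluorescence rise is then followed for 6 reads every 60 seconds.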
PI5P4Ka inh – qHTS for Inhibitors of phosphatidylinositol 5-phosphate 4-kinase (PI5P4K); Phosphatidylinositol 5-phosphate 4-kinase type-2 alpha (Homo sapiens), P48426; PI5P4Kalpha enzyme, ADP-Glo luminescence, 60 min; active compounds read low; max response, %; 1.2% of 330,000 active; AID 652105, 2013; active = max response of -50% or lower; inconclusive = between -30% and -50%; inactive = -30% or higher; note: value at the top dose of about 77 µM
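Enzyme plus substrate dispensed, test compounds pinned in, then ATP (5 microM final) added. After 60 min at RT, ADP-Glo reagent 1 for 45 min and reagent 2 for 30 min preceded luminescence imaging.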
USP2a inh – qHTS Assay for Inhibitors of Ubiquitin-specific Protease USP2a Using CHOP2 as the Reporter | Potency, µM (series often up to 38.3 µM), inactives show at the highest dose activity change, negative = inhibition, hits mostly inhibitors | AID 463254, 2010 | USP2 core, Ub-CHOP2 coupled fluorogenic reporter, 485/531 | 0.01% of 330,000 active;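 note: potency is the fitted concentration of half-maximal effect; plate controls were DMSO wells for no effect and full inhibition by NEM control for full effect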
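Deubiquitinase activity read as fluorescence (485/531 nm) after Ub-CHOP2 cleavage activates the enterokinase reporter on its substrate; USP2 core 10nM, Ub-CHOP2 and substrate 25nM each, 30min compound preincubation then 60min RT; data normalized to NEM, curves fitted.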
Active calls of the source: *; ? = inconclusive; . = no result given; [ ] = remark or other dose. Unless noted, calls come from the whole dose curve; as a rule, active = well fitted curve in the direction sought with a large enough effect; inconclusive = small, poorly fitted or top-dose-only effect, or another doubt; inactive = no such curve, though single readings can be large; an effect the other way counts as inactive or inconclusive. Unless noted, % is set by controls: 0 for no effect and ±100 for the full control effect.

SMILES | PLK1 PBD inh | WRN helicase inh | USP1-UAF1 inh | PI5P4Ka inh | USP2a inh
CCn1c(C(=O)NCc2ccccc2C)cc2oc3ccccc3c21 | . | . | -3% | . | .
Cc1ccc(C(C2=C(O)CC(C)(C)CC2=O)C2C(=O)CC(C)(C)CC2=O)s1 (stereo not given) | 4.7µM* | 56µM* | -13% | ? | -1%
O=c1cc2c(=O)oc3cc(O)c(O)oc3c2c(O)c1O | ? | ? | -20% | -75* | 0%
COc1cccc(CNC(=O)Cn2c(=O)cc(C(F)(F)F)c3c(C)nn(C)c32)c1OC | . | . | -29% | . | .
O=C(CSc1nnc(-c2ccco2)o1)c1ccccc1 | -6% | -9% | -2% | . | -20%
CC1(C)CC(NCCN2CCN(C3=CC(=C(C#N)C#N)CC(C)(C)C3)CC2)=CC(=C(C#N)C#N)C1 | 3% | -3% | -12% | -2 | 3%
CCN(CC)CCOC(=O)c1ccc(N/C=C(/C#N)c2nc(-c3ccc(OC)cc3)cs2)cc1 | -8% | ? | -17% | -69* | 1%
Cc1ccc(CNC(=O)CN(c2ccc(Cl)cc2Cl)S(=O)(=O)c2ccccc2)cc1 | . | . | 0% | . | .
CCOC(=O)c1c(-c2ccc(C)c(C)c2)csc1NC(=O)C1CC=CCC1C(=O)O (stereo not given) | ? | -9% | -3% | -10 | -10%
O=c1c(C(c2c(O)nc3n(c2=O)CCS3)c2cccc3ccccc23)c(O)nc2n1CCS2 | 30µM* | ? | -15% | -76* | -1%
O=C(O)COc1cccc(/C=C2/SC(=S)N(Cc3ccccc3)C2=O)c1 | 24µM* | ? | -10% | -1 | 0%
CCOC(=O)c1c(NC(=O)CSc2nnc(C)c(=O)[nH]2)sc(C)c1-c1ccc(C)cc1 | 24µM* | ? | -26% | -19 | -4%
COC(=O)c1sc(=S)n(-c2ccccc2OC)c1N | -2% | -3% | -17% | 5 | -1%
Cc1nc2cc(-c3ccccc3)sc2c(=O)n1N | 1% | -30% | 3% | -72* | 7%
COc1ccc(Cl)cc1NC(=O)C/C(C)=N/NC(=O)CC#N | 27µM* | 7% | -21% | -5 | 1%
COC(=O)c1c(SCC(=O)Nc2cccc(Cl)c2C)[nH]c2ccccc2c1=O | . | . | -20% | . | .
CCN(CC)C(=O)c1sc2c(c1C)c(=O)n(Cc1ccccc1)c(=O)n2CC(=O)Nc1ccc(OC)cc1 | . | . | -12% | . | .
COc1ccc(Nc2nc3[nH]c(=O)cc(O)c3s2)cc1 | -13% | -5% | -20% | ? | -5%
Cc1ccc(S(=O)(=O)n2c3ccc(Cl)cc3c3nc(C)sc32)cc1 | 27µM* | -2% | -18% | -4 | 1%
CC(C)(C)OC(=O)CN1C(=O)S/C(=C\c2ccc(-c3cccc(C(=O)O)c3)o2)C1=O | . | . | . | . | -1%
COc1ccc(C(=O)Nc2cccc(/C=C(\CCC(=O)O)c3nc4ccccc4s3)c2)cc1 | 11µM* | -13%[11.6 µM] | -27% | -56* | 0%
O=C(COc1ccccc1-c1ccccc1)N/N=C/c1cccc2ccccc12 | 0% | -11% | -7% | 0 | 3%
Cc1ccc(NC2(c3ccccc3)C(=O)c3ccccc3C2=O)cc1F | . | . | -1% | . | .
CN1CCN(NS(=O)(=O)c2ccc(Cl)cc2)CC1 | 8.4µM* | -24% | 5% | 11 | 3%
Cc1cccc(N2CCN(C(=O)CN3C(=O)COc4ccc(S(=O)(=O)N5CCCCCC5)cc43)CC2)c1C | . | . | -10% | . | .
SMILES | PLK1 PBD inh | WRN helicase inh | USP1-UAF1 inh | PI5P4Ka inh | USP2a inh
Cn1c(CCc2nc3ccccc3[nH]2)nnc1SCC#N | 19µM* | -1% | -11% | ? | 2%
CCCS(=O)(=O)NCCc1csc2nc(-c3ccc(OC)cc3)nn12 | . | . | -7% | . | .
O=C(NCc1ccc2c(c1)OCO2)c1cc2c(s1)CSC2 | -27% | -13%[57.1 µM] | -22% | -50* | 2%
O=C(/C=C/c1ccco1)NC(=S)Nc1cc(-c2nc3ccccc3s2)ccc1Cl | -29% | ? | -23% | -56* | -1%
CN1CCc2cc3c(c4c2[C@H]1[C@H](O)c1ccccc1-4)OCO3 | -22% | 13% | ? | 7 | 1%
Cc1nn(-c2ccc(Cl)cc2)c(Cl)c1/C=N/NC(=O)c1ccc(NS(=O)(=O)c2cccs2)cc1 | 24µM* | -21% | -29% | -66* | .
Cc1ccc(C)c(S(=O)(=O)Nc2ccc(C(N)=O)cc2)c1 | -12% | 6% | -6% | 1 | 2%
Cc1cc(C)nc(SCC(=O)Nc2sc3c(c2C#N)CCC(C)C3)n1 (stereo not given) | -7% | -3% | -13% | -5 | .
COc1ccc(Cl)cc1C(=O)NCC(c1ccc(N(C)C)cc1)N1CCOCC1 (stereo not given) | . | . | -16% | . | .
COc1cc2[nH]c(=S)nc(Nc3ccc(NC(C)=O)cc3)c2cc1OC | 30µM* | -20% | -9% | -13 | -1%
S=c1nc[nH]c2c1ncn2C1CCCO1 (stereo not given) | 27µM* | 15% | -18% | -2 | 1%
CS(=O)(=O)N1CCN(c2ccc(C(=O)NC34CC5CC(CC(C5)C3)C4)cc2[N+](=O)[O-])CC1 | 27µM* | -19% | -9% | -12 | 2%
Cc1ccc(OCC(=O)Nc2ccc3c(c2)nc2n3CCOC2)cc1 | -10% | 6% | -20% | 7 | -1%
COc1ccc(OCC2c3cc(OC)c(OC)cc3CCN2C(=O)C(C)C)cc1 (stereo not given) | 27µM* | 4% | -9% | ? | -1%
N#Cc1c(NC(=S)NC(=O)c2ccccc2)sc2c1CCCC2 | ? | -8% | -20% | -10 | 2%
O=C(O)c1c(-c2ccccc2)oc2ccc(O)cc12 | 5% | 2% | -21% | 5 | 4%
CC(C)n1c(=O)[nH]c2ccccc21 | -6% | -3% | -15% | . | 1%
CN(C)S(=O)(=O)N1CCC(Oc2cccc(C(=O)NC3CCCCC3)c2)CC1 | 15µM* | -1% | -25% | -21 | 0%
O=C(Cn1cc(SCc2ccccc2Cl)c2ccccc21)N1CCCCCC1 | . | . | -5% | . | .
COC(=O)c1ccc(C)c(NC(=O)CCSc2ccc(C)cc2)c1 | -11% | -7% | 2% | 1 | 4%
Cc1ccc(NC(=O)CSc2nc3ccccc3c(=O)n2CCCC(=O)NCC2CCCO2)cc1 (stereo not given) | 27µM* | 5% | -16% | -13 | 3%
CCOc1ccccc1NC(=O)Cn1c(=O)n(-c2ccc(Cl)cc2)c(=O)c2oc3ccccc3c21 | . | . | -13% | . | .
Cc1ccc(NC(=S)Nc2cccc(-c3n[nH]c(=S)o3)c2)cc1 | ? | -24% | -8% | -68* | 6%
Cn1c(Cc2ccccc2)n[nH]c1=S | -2% | 7% | -20% | 3 | 0%
CCOc1ccc(OCC(=O)Nc2ccc(S(=O)(=O)Nc3cc(C)nc(C)n3)cc2)cc1 | -18% | -16% | -9% | -25 | 0%
